SENP7 inh: SENP7 protease inhibition | Q9BQF6 | recombinant SENP7, Z-RLRGG-aminoluciferin luminescence, 40 min | inhibition, % at 5 µM | 330,000 compounds, 1.5% hits;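 active means inhibition above about 50% at the single test dose, limit read from the data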;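 further: plate controls were DMSO with enzyme for no effect and no enzyme buffer wells for full effect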
Target sequence (Q9BQF6 706-1050 limits assumed): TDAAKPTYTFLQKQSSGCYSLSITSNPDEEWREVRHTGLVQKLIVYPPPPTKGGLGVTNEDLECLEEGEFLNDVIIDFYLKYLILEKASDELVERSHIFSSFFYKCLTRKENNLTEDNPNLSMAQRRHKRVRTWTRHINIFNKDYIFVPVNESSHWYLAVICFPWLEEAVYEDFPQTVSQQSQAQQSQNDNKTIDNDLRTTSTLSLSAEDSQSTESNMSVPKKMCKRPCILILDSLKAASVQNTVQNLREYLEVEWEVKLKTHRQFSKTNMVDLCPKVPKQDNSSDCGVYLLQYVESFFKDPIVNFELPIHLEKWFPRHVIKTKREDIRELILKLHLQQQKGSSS
SENP6 block: inhibitors of human SENP6 protease; Recombinant SENP6 catalytic domain, aminoluciferin luminescence; 330,000 compounds, 1.8% hits; inhibition, % at 10 µM; AID 2599;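 active means inhibition above about 50% at the single tested dose, limit read from the data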;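 further: plate controls were DMSO wells with enzyme for no effect and DMSO wells lacking enzyme for full effect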
SENP8 block-1: inhibitors of human SENP8 protease. Q96LD8. recombinant SENP8, Nedd8 substrate fluorescence. inhibition, % at 20 µM. 360,000 compounds, 0.64% hits. AID 602440; in the data active means inhibition mostly above about 40%, no sharp cut-off; inactive means mostly below about 27%
Platelet DG rel: modulates dense granule release in human platelets | human platelet-rich plasma, SFLLRN dense granule ATP release, luminescence | inhibition, %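 (compounds screened at 7.5 µM in platelet-rich plasma)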 | 300,000 compounds, 0.22% hits | AID 1663;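 active means mean replicate score, as percent of positive control, at or above 50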
SENP8 block-2: blocks the human protease SENP8 | Q96LD8 | purified SENP8, Z-RLRGG-aminoluciferin cleavage, luminescence | 330,000 compounds, 1.2% hits | inhibition, % at 10 µM; in the data active means inhibition above about 50%
SENP8 confirm: human SENP8 inhibition, confirmed; inhibition, % at 12.5 µM; Recombinant SENP8, Z-RLRGG-aminoluciferin luminescence, 60 min; shares compounds with SENP7 inh; 6,200 compounds, 40% hits;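 active means mean inhibition across replicates above about 50%, limit read from the data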
SENP6 conf: human SENP6 inhibition, confirmed; shares compounds with SENP7 inh; recombinant SENP6, Z-RLRGG-aminoluciferin luminescence; inhibition, % at 12.5 µM; 6,200 compounds, 58% hits
SENP7 confirm: human SENP7 inhibition, confirmed; shares compounds with SENP7 inh; recombinant SENP7, Z-RLRGG-aminoluciferin luminescence, 40 min; inhibition, % at 12.5 µM; 6,200 compounds, 69% hits
Casp3 SENP sel: selectivity test for SENP inhibitors: human caspase-3 inhibition. shares compounds with SENP7 inh. purified caspase-3, Z-DEVD-aminoluciferin luminescence, 60 min. inhibition, % at 12.5 µM. 6,200 compounds, 60% hits. AID 488918;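 active means mean inhibition above about 50%, limit read from the data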;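 further: plate controls were enzyme with DMSO for no effect and wells without caspase-3 for full effect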
Luc interf: luminescence interference (SENP counter-screen) | shares compounds with SENP7 inh | 6,200 compounds, 39% hits | Pre-incubated SENP8/Z-RLRGG-aminoluciferin, luciferase luminescence interference | inhibition, % at 12.5 µM;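 active means mean inhibition above about 50% when retested at one dose, limit read from the data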;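 further: plate controls were DMSO wells with completed reaction for no effect and substrate without enzyme for full effect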
Active calls of the source: *; i = inactive; x = not tested or not shown. Only some compounds are listed: those with a hit (about 2.4% of all), similar ones and a draw of the others.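 How the source made its calls, unless noted: active means mean inhibition above about 50% in the one-dose retest (limit read from the data); inactive means the rest.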

SMILES	SENP7 inh	SENP6 block	SENP8 block-1	Platelet DG rel	SENP8 block-2	SENP8 confirm	SENP6 conf	SENP7 confirm	Casp3 SENP sel	Luc interf
Cc1ccsc1C(=O)OCc1csc(-c2ccccc2)n1	98.6*	96.2*	11.8	-7.0	95.7*	95.5*	91.8*	47.2	94.3*	87.8*
Oc1ccc(Br)cc1C=Nc1ccc(Cl)cc1	3.7	-18.0	2.4	1.4	-7.2	x	x	x	x	x
O=C(N/N=C/C(Br)=C/c1ccccc1)c1ccncc1	4.8	-15.4	12.0	-35.9	-10.9	x	x	x	x	x
O=C(CCN1C(=O)/C(=C/c2ccccc2)SC1=S)NC1CCS(=O)(=O)C1 (configuration not stated)	-3.1	16.5	12.0	-4.9	15.5	x	x	x	x	x
CN1CCc2c(n(CC(O)CN3CCN(CCO)CC3)c3ccccc23)C1=O (configuration not stated)	5.3	15.6	-327.2	0.3	2.7	x	x	x	x	x
Cc1csc(NC(=O)c2ccc3ccccc3n2)n1	80.0*	82.6*	1.8	7.4	75.3*	3.5	81.6*	94.7*	48.8	14.7
Cc1ccc(-c2nc3ccccc3n2C)o1	82.7*	69.7*	-150.8	25.3	78.9*	91.1*	90.6*	98.5*	95.4*	89.6*
COc1ccc(C(=O)c2c(C(F)(F)F)oc3c2C(=O)c2ccccc2C3=O)cc1	26.7	70.2*	81.4*	1.6	47.4	27.3	69.6*	15.4	71.8*	-5.6
COc1ccc(-n2c(O)c(/C=N/NS(=O)(=O)c3cccc([N+](=O)[O-])c3)c3ccccc3c2=O)cc1OC	24.8	52.8*	-399.7	-2.8	9.5	9.7	19.3	-4.6	0.1	0.1
COc1cc(NC(=O)c2ccccc2)cc(OC)c1	46.9	54.1*	5.0	14.5	12.0	18.2	17.5	67.9*	65.2*	48.8
COc1ccccc1-c1nnc(Nc2nc3c(OC)cccc3s2)o1	76.0*	33.8	-315.7	10.5	-30.4	-16.8	-11.2	32.1	48.7	44.5
COc1ccc(OC)c2c(C)cc(N3CCN(C(=O)c4ccc(Cl)cc4)CC3)nc12	24.1	69.2*	-300.0	0.2	42.3	11.6	5.4	4.7	2.8	-3.2
O=C(OCC(=O)N1CCOCC1)c1cc(-c2ccccc2)nc2ccccc12	5.0	-1.5	-94.9	x	2.6	x	x	x	x	x
COc1ccc(N2C(=O)C(Cl)=C(N3CCN(Cc4ccccc4)CC3)C2=O)cc1	x	x	17.4	-1.4	x	x	x	x	x	x
COC(=O)c1ccc(N=Nc2ccccc2)cc1	58.7*	14.8	12.4	5.3	47.3	9.8	57.0*	85.7*	49.2	34.7
Cc1ccc(C(C[N+](=O)[O-])c2c(C)[nH]n(-c3ccccc3)c2=O)cc1 (configuration not stated)	39.4	54.1*	60.9*	-21.9	25.7	24.9	49.5	23.9	3.3	6.1
CC(=O)N1CCN(S(=O)(=O)c2cccc(C(=O)NCc3ccc(F)cc3)c2)CC1	6.3	6.7	13.5	x	-4.7	x	x	x	x	x
COc1ccc(-c2[nH]n(-c3ccc([N+](=O)[O-])cc3)c(=O)c2C=NCc2ccc(F)cc2)cc1	3.9	-1.3	10.4	7.5	-4.6	x	x	x	x	x
O=C(Nc1ccc2c(c1)OCO2)c1cccs1	47.9	64.5*	0.1	10.3	16.0	49.4	42.5	72.1*	73.7*	55.4*
COc1ccccc1N1C(=O)C(Cl)=C(Nc2ccccc2O)C1=O	x	x	29.9	-0.7	x	x	x	x	x	x
O=C(Nc1ccc2c(c1)OCCO2)c1cc2ccccc2o1	77.9*	80.9*	-0.5	11.4	61.4*	1.7	83.9*	96.7*	79.9*	78.9*
CC(=O)NNc1cc(C)nc(N)n1	5.8	11.0	6.1	10.4	3.3	x	x	x	x	x
COc1cccc(CN2CCNC(=O)C2CC(=O)NC2CCCCCCC2)c1 (configuration not stated)	-15.3	-4.9	-70.0	-13.9	-14.2	x	x	x	x	x
O=C(Nc1ccc2[nH]ncc2c1)c1cccc(F)c1	0.7	0.3	14.9	-0.5	-13.8	x	x	x	x	x
Cc1cccc(NC(=O)Cc2nc(-c3c[nH]c(C(=O)N4CCCC4)c3)cs2)c1	-8.7	-12.9	-17.4	x	-8.6	x	x	x	x	x

Screening results deposited in PubChem by several laboratories.
